This is one part of a sample in which hits are shown more often than they occur. The true hit rate is not given.
tested on: T1, Caupolican (Caup) homeodomain DNA-binding domain; assay: PBM E-score (8-mer, recovered from the published 9-mer minima) (E-score (dimensionless, -0.5 to 0.5)); Drosophila protein; higher = stronger relative binding preference, active = 0.31 or more
T1 sequence: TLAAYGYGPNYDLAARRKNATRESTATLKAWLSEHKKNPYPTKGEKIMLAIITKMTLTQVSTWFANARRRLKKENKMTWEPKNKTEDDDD
How it was run: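 Caup's homeodomain DNA-binding domain (residues 214-303) was produced by in vitro transcription and translation and applied at 100 nM to custom-designed protein binding microarrays. Each value is an enrichment score giving relative binding preference for a short DNA word; higher means stronger. Published 9-mer scores were the minimum of their two constituent 8-mer scores, and the 8-mer values were recovered from those minima. A cutoff of 0.31 marks candidate binding sequences.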

PBM E-score, inactive:
CACAGTAA 0.122, GTGGCTTA -0.0913, ATCTCTGG -0.00282, GGTACACA 0.28, GAACAACA 0.292, AGCACATC 0.0585, AGATGTTG 0.203, CCTGTATA 0.142, AGGGCAGC -0.267, AGATATCC 0.0875, TACATTCA 0.232, CAGGGCTA -0.125, GCCGTGAA -0.0891, GAGTTTAC -0.00241, AAGGGGTG -0.101, CTCTTCTA -0.00512, CGTCGGCC -0.224, ACTAAACC 0.00838, CTGTAAAC 0.18, CTCTCAGC -0.19, ACCTTGTC 0.306, AGATGACA 0.227, GGGCGCAA -0.179, CGTCGTTC 0.0474, AAGCATTG 0.102, ACTTTCCT -0.143, AATGCATA 0.0394, AAATTACT 0.124, ATATGTCA 0.305, AAATGTTG 0.201, CTCTGTAC 0.137, CTATGTCA 0.307, ATCGTACC -0.0488, ACGCGACT 0.0019, AATGTTCC 0.2, TCATACAA 0.163, ACCTCCGA -0.0504, AGCATGAA 0.102, AATGTACT 0.269, AGGTACAC 0.297, CGTACACA 0.255, CGCGGAGA -0.112, CTATGCTC 0.0374, GCTGGTAC 0.0272, ATTAGCGG -0.0813, CGGTAGGA -0.0619, AAAGGTTG -0.00255, CGTGTTAC 0.282, AGCGCGGC -0.184, GGTCCGAC -0.0703, ACATACGT 0.206, AGACATAG 0.164, CAAACACC 0.126, CCATATTA 0.105, CTGTACAG 0.164, AAGTCTGT 0.139, CGTACTAG 0.107, ATACACCG 0.184, GTACATAC 0.307, ACACCCGC -0.0419, ATTGTCTA 0.194, CGACCCGA -0.151, ATATGCTG 0.0997, ACGTAATG 0.16, ATGACAAA 0.248, CGCTTGAA 0.0019, CAAGACTA 0.107, TCACATAA 0.182, CCGCATCC -0.16, CCCAGCAG -0.201, AGTTTCAG -0.0628, AGTGACAC 0.198, GACATCGA 0.24, AAGTGTAG 0.17, CAGACGCC -0.147, ACGTACAG 0.103, AGCTGAGG -0.169, CCAGAGAG -0.172, CAGGTCGG -0.0619, CCGTTTTC -0.0987, ACACATGC 0.236, AGGTTACC -0.0352, CCAGGTCG -0.0728, AGATCGCC -0.108, AGAGTCAC -0.0337, ATGAACAA 0.286, CGATTGAA 0.0347, CCGCGTTA -0.054, ATGTACCC 0.263, CTGACACA 0.2, ATGTTCAG 0.295, CATAGAGA 0.113, CATATACA 0.298, GAACATCA 0.259, GAGAACGC -0.0756, ACAACCTC 0.169, GACATATC 0.256, CATTGTAG 0.0869, AGTATCTG 0.00127, CCTGTTCC 0.0821, AGTGGACC -0.151, GGCCAGTA -0.128, CCACTAGG -0.169, ATACACAG 0.193, ACCTCGCC -0.212, GATCTGGC -0.0642, CACGTGAA 0.00852, TATTACGA 0.162, AATATTGG 0.0704, CGACATCA 0.284, ATAGCTTG 0.0692, CCTGTATC 0.125, CTTAACAC 0.226, ATCGAAAC -0.0231, ACAAGTGG 0.205, AGACATCG 0.0873, GTTAGGAA 0.0363, ACCACCAC 0.0458, GCCACGTA -0.0264, CTTATGTC 0.224, AACAATGG 0.198, CACAAACC -0.0236, AGAACAGA 0.16, ACTACAAT 0.19, CAAACATA 0.292, CCCTAGAA -0.0811, ACCATCAT 0.0686, ATGCGAAA 0.0128, CCAACATA 0.211, GATACATC 0.297, CCGCGTCC -0.087, GATAAGGA 0.0879, GATGCCTA 0.0242, TAAACGCA 0.034, CGCTTCAA -0.0124, GTGACCTA 0.0131, GCCATGAC -0.0484, GATGTCGC 0.201, ATGCCGGC -0.134, AATTACCA 0.184, GGCATGGA -0.0635, GCGACAGA 0.0849, GATTGTCA 0.13, GGATTAGA -0.0283, TACAATGA 0.266, CACCCGAA -0.0428, AGTACGGA -0.0156, AACGACAG 0.164, GTCATGAA 0.0353, CATCTGAC 0.0423, GTTGAGTA 0.128, ACGTACAA 0.288, CACACATG 0.192, CGCATGAC -0.0417, CAATGTTA 0.269, CATTTTGA 0.0478, ATAAGTAT 0.0762, ATTCCTTA 0.0011, CCATGTAG 0.268, ACTGAGTC -0.0541, ACGTGTTC 0.279, GTGACACA 0.245, GGACATAA 0.211, GCCGGGTA -0.161, GTTATGTA 0.276, ACTAGAAG 0.00911, CAGTTTCG -0.0432, GAAGCGAA -0.0567, ATAGCCTC -0.0831, ACATACAG 0.247, CATACACC 0.15, GAGCAGAC -0.0808, AATCATGG 0.0994, ACAAGTCT 0.296, GCCTTGAA -0.119, AGGTTACG -0.0221, ATTGTCCG 0.122, ACTTGACC -0.0545, CAAGTTAA 0.137, ATCATAAT 0.167

PBM E-score, active:
AAATTACA 0.329, TACAAGTA ≥ 0.407, CCTTGTAC 0.399, ACACGGTA 0.327, GCATGTCA 0.44, CCGTGTAC 0.411, ATTTACAA 0.361, CATGTCAA 0.422, AACATGGC 0.328, CATGTCGC 0.363, AACTTGTA 0.364, ATGTTACA 0.406, ACAACATA 0.411, TACATATA 0.379, ACTACATA 0.35, ACGTGTTA 0.33, ATACACAA ≥ 0.341, AACGTGTA 0.371, AGTTGTCA 0.315, GTACTACA 0.376, ATGTACCA 0.36, TGATGTAA 0.36, ACAGTACA 0.331, ATGTTAGC 0.314, GAGATGTA 0.329, GGTTGTCA 0.331, AACAAACA 0.338, ATATACAC 0.348, ACTACAAC 0.363, AGCGACAT 0.325, GTAGTACA 0.346, TACATAAA 0.329, ACCTTGTA 0.412, GACATGGC 0.314, AGTGACAT 0.354, ATGTAATA 0.383, TCATGTAA 0.427, ACATGTCG 0.416, ATACATGG 0.422, AACACAAC ≥ 0.339, TGTCATAA 0.338, ACGATGTA 0.36, ACATGCAC 0.393, AACAAGAT 0.334, ATGTCAAA 0.359, AGCATGTC 0.376, GTACATCA 0.383, ATGTAAAA 0.354, GTTGTCAA 0.339
